Measurements published in the supplement of paper PMC10338343.
± gives the standard deviation.

tested on: MILI (PIWIL2) piRISC loaded with L1MC piRNA (26 nt); assay: pre-steady-state target cleavage rate (min^-1); guide: L1MC piRNA 5'p-UAACUAAAUACUAUGCAAGCUGUAGG; higher = faster piRNA-guided slicing of the target; settings: auxiliary factor: 500 nM mouse GTSF1
Summary of the method: (§1)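 Sequencing of uncleaved targets, normalised to depth and to weakly complementary targets, was the readout of this Cleave-'n-Seq assay. A transcribed, DNA-blocked target RNA library (0.1 nM) was mixed with 1 nM active affinity-purified piRISC carrying one synthetic guide, with or without 500 nM GTSF1 partner protein, in HEPES–potassium acetate buffer at 33 °C for 0–8 or 0–960 min. Three trials were pooled, k3 was capped at 0.0001 min^-1, and a burst-and-steady-state fit gave the pre-steady-state cleavage rate.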

Sequence	pre-steady-state target cleavage rate
UCCUGCUACAGCUUGCAAAGUAUUUACAAA	0.0731 ± 0.018
UCCUCCUACAGCAUGCAUAGUAUUUAGAUA	0.176 ± 0.027
UCCUGGAUCAGCUUGCAUAGUAUAUAGUAA	0.189 ± 0.019
UCCUGGAUGAGCUUGCUUAGUAUUUAGAUA	0.128 ± 0.02
UCCUGCUACAGCUUGCAUAGUAUUUUGAAA	0.112 ± 0.029
UCCUCGAACAGCUUGCAUAGUAUUUAGAAA	0.137 ± 0.019
UCCUGCUACUGCUUGCAUAGUAUUUAGUAA	0.146 ± 0.034
UCCUGGUACAGCUAGCAUAGUAUUUAGAUA	0.0905 ± 0.022
UCCUGCUACAGCUUGCAUAGAUUUUAGUAA	0.0161 ± 0.0046
UCCUCCUACAGCUUGGUUAGUAUUUAGAAA	0.081 ± 0.016
UCCUGGAUCAGCUUGCAUUGUAUUUAGAUA	0.103 ± 0.019
UCCUCCUACAGCUUGCUAUAGUAUUUAGUUA	0.0206 ± 0.0064
UCCUCCUACAGCUUGCAUAGUUUUAAGUUA	0.0543 ± 0.012
UCCUGGAUCUCCUUGCAUAGUAUUUAGAAA	0.192 ± 0.031
UCCUGGAACAGCUUCCAUAGUAUUUAGUAA	0.0767 ± 0.03
UCCUGGAACAGCUUGCAUAGUAAUUAGUAA	0.108 ± 0.015
UCCUGGAUGUGCUUGGCAUAGUAUUUAGUUA	0.19 ± 0.057
UCCUGGAACAGCUUGCAUAGUUAUUAGUUA	0.0369 ± 0.0099
UCCUCCUACAGCUUGCAUAGAAUUUAGUUA	0.1 ± 0.021

Sequence	pre-steady-state target cleavage rate
UCCUGCUACAGCUUGCAUAGAAUUAAGUUA	0.048 ± 0.012
UCCUCCUACUGCUUCCAUAGUAUUUAGUUA	0.0403 ± 0.0098
UCCUCGAUCAGCUUGCAUAGUAUUUUCAAA	0.0652 ± 0.014
UCCUCCUACAGCUUGCUUAGUAUUAAGUUA	0.116 ± 0.018
UCCUCCUACAGCUUGCAUAGUAUUUAGUGUA	0.158 ± 0.027
UCCUGCUACAGCUUGCAUAUAUUUAGUUA	0.046 ± 0.011
UCCUGCUACAGCUUGCAUACUAUUUAGAAA	0.0482 ± 0.015
UCCUGCUACAGCAUGCAUAGUAUUUAGAUA	0.179 ± 0.033
UCCUCCUUCAGCUUGCAUAGUAUUUUCAAA	0.115 ± 0.022
UCCUCCUACAGCUUGCAUUGUAUUUAGAUA	0.119 ± 0.019
UCCUGGAUCAGCUUGCAUAGUAUAUAGAUA	0.0407 ± 0.013
UCCUCCUACAGCUUGCAUAGUAUUUUGUAA	0.092 ± 0.019
UCCUGGUACUCCUUGCAUAGUAUUUAGUAA	0.131 ± 0.032
UCCUCCUACAGCUUGGAUAGUAUUUAGAAA	0.0815 ± 0.017
UCCUGGUACAGCUUGCAUAGUAUUAUCUAA	0.0327 ± 0.012
UCCUGCUACAGCUUGCAUAGUAUUAUCUUA	0.16 ± 0.035
UCCUGGAUGAGGAUGCAUAGUAUUUAGAAA	0.0101 ± 0.0046
UCCUGGAUGUGCUUGCAUAAUAUUUAGUUA	0.158 ± 0.018
UCCUGCUACAGCUUGCAAACUAUUUAGUUA	0.048 ± 0.012

tested on: EfPiwi piRISC loaded with L1MC piRNA (26 nt); assay: pre-steady-state target cleavage rate (min^-1); auxiliary factor: 500 nM Ephydatia muelleri Gtsf1; guide: L1MC piRNA 5'p-UAACUAAAUACUAUGCAAGCUGUAGG; MIWI and MILI are mouse PIWI proteins and EfPiwi is from a freshwater sponge; tags in brackets are library labels; higher = faster piRNA-guided slicing of the target; settings: not given
Summary of the method: as §1

Sequence	pre-steady-state target cleavage rate
UCCUGCUACAGCUUGCAAAGUAUUUACAAA	0.00394 ± 0.0025
UCCUCCUACAGCAUGCAUAGUAUUUAGAUA	0.00452 ± 0.0019
UCCUGGAUCAGCUUGCAUAGUAUAUAGUAA	0.00291 ± 0.0023
UCCUGGAUGAGCUUGCUUAGUAUUUAGAUA	0.00382 ± 0.0029
UCCUGCUACAGCUUGCAUAGUAUUUUGAAA	0.0045 ± 0.0018
UCCUCGAACAGCUUGCAUAGUAUUUAGAAA	0.00534 ± 0.0018
UCCUGCUACUGCUUGCAUAGUAUUUAGUAA	0.00464 ± 0.0016
UCCUGGUACAGCUAGCAUAGUAUUUAGAUA	0.00618 ± 0.0029
UCCUGCUACAGCUUGCAUAGAUUUUAGUAA	0.0033 ± 0.0022
UCCUCCUACAGCUUGGUUAGUAUUUAGAAA	0.00231 ± 0.0022
UCCUGGAUCAGCUUGCAUUGUAUUUAGAUA	0.00276 ± 0.0021
UCCUCCUACAGCUUGCUAUAGUAUUUAGUUA	0.00859 ± 0.0032
UCCUCCUACAGCUUGCAUAGUUUUAAGUUA	0.00431 ± 0.0024
UCCUGGAUCUCCUUGCAUAGUAUUUAGAAA	0.00628 ± 0.0051
UCCUGGAACAGCUUCCAUAGUAUUUAGUAA	0.00376 ± 0.0014
UCCUGGAACAGCUUGCAUAGUAAUUAGUAA	0.00418 ± 0.0019
UCCUGGAUGUGCUUGGCAUAGUAUUUAGUUA	0.00458 ± 0.0029
UCCUGGAACAGCUUGCAUAGUUAUUAGUUA	0.00251 ± 0.0017
UCCUCCUACAGCUUGCAUAGAAUUUAGUUA	0.0078 ± 0.0023
UCCUGCUACAGCUUGCAUAGAAUUAAGUUA	0.00288 ± 0.0022

Sequence	pre-steady-state target cleavage rate
UCCUCCUACUGCUUCCAUAGUAUUUAGUUA	0.0043 ± 0.0018
UCCUGGAUGUCGAACGUAUCUAUUUAUGUUA	< 0.0001
UCCUCGAUCAGCUUGCAUAGUAUUUUCAAA	0.00433 ± 0.0023
UCCUCCUACAGCUUGCUUAGUAUUAAGUUA	0.00459 ± 0.0031
UCCUCCUACAGCUUGCAUAGUAUUUAGUGUA	0.00735 ± 0.0033
UCCUGCUACAGCUUGCAUAUAUUUAGUUA	0.00528 ± 0.0031
UCCUGCUACAGCUUGCAUACUAUUUAGAAA	0.00298 ± 0.0021
UCCUGCUACAGCAUGCAUAGUAUUUAGAUA	0.00378 ± 0.0015
UCCUCCUUCAGCUUGCAUAGUAUUUUCAAA	0.00259 ± 0.0024
UCCUCCUACAGCUUGCAUUGUAUUUAGAUA	0.00539 ± 0.0029
UCCUGGAUCAGCUUGCAUAGUAUAUAGAUA	0.00301 ± 0.0023
UCCUCCUACAGCUUGCAUAGUAUUUUGUAA	0.0056 ± 0.003
UCCUGGUACUCCUUGCAUAGUAUUUAGUAA	0.00302 ± 0.002
UCCUCCUACAGCUUGGAUAGUAUUUAGAAA	0.00325 ± 0.0015
UCCUGGUACAGCUUGCAUAGUAUUAUCUAA	0.00312 ± 0.0027
UCCUGCUACAGCUUGCAUAGUAUUAUCUUA	0.00653 ± 0.0042
UCCUGGAUGAGGAUGCAUAGUAUUUAGAAA	0.0024 ± 0.0024
UCCUGGAUGUGCUUGCAUAAUAUUUAGUUA	0.00327 ± 0.0027
UCCUGCUACAGCUUGCAAACUAUUUAGUUA	0.00535 ± 0.002
